# High-throughput results as filed in PubChem BioAssay.
# Compounds with a hit are over-represented: about 1.8% of the library has one in this group of screens.
# PAX8 reporter: inhibitors of PAX8-driven TPO luciferase reporter, primary screen, RMG-I cells, single concentration. SteadyGlo, 24 h. 1.2% of 360,000 active. inhibition, % at 12.6 µM. AID 652154, 2013;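 active means mean replicate inhibition at least 60% with every replicate also reaching 60%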;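 further: luciferase light reporting Pax8 driven TPO promoter activity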
# LGR2 antag: inhibitors of bursicon-induced LGR2 CRE-luciferase signal, primary screen, cell-based, HEK293, CRE-luciferase reporter, bursicon stimulation; bursicon-stimulated, 4 h; AID 720647, 2013; inhibition, % at 9.99 µM; 0.35% of 380,000 active;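 active means drop in luminescence signal, shown as inhibition above about 50% in the replicate tests, limit read from the data, passing the limit was not always enough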;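 further: agonist challenge used bursicon conditioned medium at about half maximal strength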
# CFTR F508del cor: F508del CFTR correction, initial screen, CFBE line, single point; CFBE cells, YFP halide quenching; stimulated with forskolin plus potentiator P3; % fluorescence drop versus neutral controls; activity (quench increase), % at 7.58 µM; 0.36% of 350,000 active;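 active means mean added fluorescence quench of at least 8% versus neutral control, with both replicates also reaching 8%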;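 further: cells transiently co-express mutant CFTR-F508del with the halide-sensitive YFP; corrector assay measuring rescue of mutant channel to the surface after 24 h compound exposure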
# EWS-Fli inh: EWS/Fli-driven NR0B1 reporter inhibitors, primary screen, A673 cells, NR0B1 luciferase, luminescence, MLPCN library | viability-normalised | inhibition, % at 12.6 µM | 0.67% of 350,000 active | AID 651661, 2012;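 active means mean inhibition of at least 50% after viability correction, with every replicate also passing that limit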;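 further: firefly luciferase signal divided by Alamar Blue viability fluorescence both relative to DMSO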
# Numbers stand for hits; . = inactive; ? = inconclusive; / = no result shown.
SMILES,PAX8 reporter,LGR2 antag,CFTR F508del cor,EWS-Fli inh
COc1ccc(-n2c(-c3ccc(Br)cc3)c[n+]3c2CCC3)cc1,80,.,.,.
O=C(Nc1cccnc1)c1ccc([N+](=O)[O-])s1,67,.,.,.
C[C@@H]1CN([C@@H](C)CO)C(=O)Cc2cc(N(C)C)ccc2O[C@H]1CN(C)Cc1ccc(Oc2ccccc2)cc1,82,.,.,.
O=C(O)c1cc2c(s1)-c1ccccc1CC2,.,.,/,/
CC(=O)N1CCc2cc(S(=O)(=O)C(C)CC(=O)NCc3ccco3)ccc21 (configuration not stated),.,56,.,.
C[C@@H]1CN([C@H](C)CO)C(=O)c2cc(N(C)C)ccc2O[C@@H](C)CCCCO[C@@H]1CN(C)C(=O)Cc1ccccc1,.,.,.,.
C/C(=N\NC(=O)c1nnn(-c2nonc2N)c1CSc1ccc(C)cc1)c1cccs1,.,.,.,.
Cc1cc(O)c(C(C)C)cc1NC(=O)Nc1ccc([N+](=O)[O-])cc1,.,/,.,.
COc1ccc2c3c([nH]c2c1)[C@H](CO)N(Cc1ccccc1)CC31CN(C(=O)NC(C)C)C1,/,.,.,.
CCOc1cc(/C=N/Nc2cccc(C(=O)O)c2)ccc1OC(=O)c1ccccc1,67,64,.,.
COc1ccccc1/C=C/C=N/NC(=O)CCn1cnc2ccccc21,.,.,13,.
Cc1ccc(C(=O)N/N=C/c2cc(Br)ccc2O)cn1,.,.,12,.
O=C(Nc1ccccc1)Nc1cc(OCC(F)(F)F)cc(OCC(F)(F)F)c1,94.8,.,.,.
Brc1ccc(N=Nc2ccc3ccccc3n2)cc1,79,95,.,77
CC[n+]1c(C)sc2cc(C)ccc21,.,.,.,.
N#CC1=C(N)OC2=C(CCc3ccccc32)C1c1ccccc1Cl (configuration not stated),.,.,10,.
COc1ccc(C(=O)Cn2c(=N)n(C)c3ccccc32)cc1,.,/,.,.
COC(=O)C[C@H]1CC[C@@H]2[C@@H](COc3ccc(NC(=O)Nc4cccc(Cl)c4)cc3C(=O)N2C)O1,.,.,.,.
CC(C)(O)C#Cc1ccc(CN2CCCC(CO)(Cc3cccc(Cl)c3)C2)cc1 (configuration not stated),.,.,/,.
Cc1onc(-c2c(Cl)cccc2Cl)c1NC(=O)NNc1c(Cl)cncc1Cl,.,.,.,.
COc1ccccc1-c1nc(-c2ccccn2)no1,.,78,.,73
O=C(Cc1ccccn1)N[C@H]1CC[C@H](CCn2cc(-c3ccccc3)nn2)O[C@@H]1CO,79,.,.,.
CN(C)c1ccc(/C=C/c2c([N+](=O)[O-])c(=O)n(C)c(=O)n2C)cc1,.,.,.,.
COc1ccc(-c2cn(CC[C@@H]3CC[C@@H](NC(=O)Cc4ccccn4)[C@H](CO)O3)nn2)cc1,.,.,.,.
CCn1c(SCC(=O)Nc2nc3ccc(OC)cc3s2)nc2c1c(=O)n(C)c(=O)n2C,/,54.5,/,/
SMILES,PAX8 reporter,LGR2 antag,CFTR F508del cor,EWS-Fli inh
O=[N+]([O-])c1ccc(N=NN(CCO)CCO)cc1,.,.,.,.
COc1ccc(CCN(C)C(=O)CNC(=O)c2ccccc2F)cc1OC,.,.,.,.
S=C(c1ccc2c(c1)OCO2)N1CCN(c2cccc(Cl)c2)CC1,.,.,.,60
O=C(NCCN1CCCCC1)Nc1ccc(Cl)cc1,.,.,.,.
Cc1ccc(S(=O)(=O)Nc2ccc3c(c2)CC(=O)N([C@@H](C)CO)C[C@H](C)[C@H](CN(C)Cc2ccc(C(F)(F)F)cc2)O3)cc1,.,.,.,.
Oc1ccc(C[C@H]2CN([C@@H](Cc3ccccc3)CN3CCC[C@@H]3CN3C(=S)NC[C@@H]3Cc3ccccc3)C(=S)N2CC2CCCCC2)cc1,.,.,.,.
C[C@H](CO)N1C[C@H](C)[C@H](CN(C)S(=O)(=O)c2ccc(Cl)cc2)Oc2ccc(NC(=O)Nc3ccc4c(c3)OCO4)cc2CC1=O,/,.,.,61
CCC(=O)Nc1ccc2c(c1)C(=O)N(C)[C@H]1CC[C@H](CC(=O)NC3Cc4ccccc4C3)O[C@@H]1CO2,.,.,.,.
CN(CCOc1ccc(Cl)cc1)C(=O)c1cccc(S(=O)(=O)N2CCN(c3ccccc3)CC2)c1,.,.,8.6,.
COc1ccccc1-c1cc(NC=O)c2ncc(-c3ccc(S(C)(=O)=O)cc3)n2c1,63,.,.,.
CC(=O)N1CCc2cc(S(=O)(=O)C(C)CC(=O)NCc3ccc(C)o3)ccc21 (configuration not stated),.,.,.,.
O=c1c(Br)c(Br)cnn1-c1ccccc1,106.9,.,.,?
O=C(Nc1cccnc1)c1cc(-c2ccc3c(c2)OCO3)on1,/,62.7,/,/
Cc1ccc(/C=N/NC(=O)c2cc(-c3ccncc3)nc3ccccc23)o1,.,.,.,/
COc1ccc(-c2nc3c(c(SCC(=O)N4CCCC4)n2)COC(C)(C)C3)cc1,.,.,.,/
FC(F)(F)c1cc(-c2ccccc2)nc(N2CCCCC2)n1,/,.,/,/
Cc1ccc(S(=O)(=O)N[C@H]2CC[C@H](CCNC(=O)Cc3ccccn3)O[C@H]2CO)cc1,.,.,.,.
C=C1C(=O)[C@]23C[C@H]1CC[C@H]2[C@]1(C)[C@@H](OC(C)=O)CC[C@@](C)(C(=O)OC)[C@H]1C[C@@H]3OC(C)=O,117,.,.,61
CNC[C@@H]1Oc2ncc(C3=CCCCC3)cc2C(=O)N([C@H](C)CO)C[C@@H]1C,.,.,.,.
CC(=O)Nc1cccc(-c2ccnc3c2CC(C)(C(=O)Nc2cccc(OC(F)(F)F)c2)O3)c1 (configuration not stated),/,.,.,52
CC1CN(Cc2cnc(Cl)s2)CC(C)O1 (configuration not stated),.,.,.,.
Cc1noc(C)c1S(=O)(=O)N(C)C[C@H]1OCCCC[C@H](C)Oc2ccc(NS(=O)(=O)c3ccc(Cl)cc3)cc2C(=O)N([C@H](C)CO)C[C@@H]1C,70.4,.,.,.
COc1ccc(S(=O)(=O)N(C)C[C@H]2OCCCC[C@H](C)Oc3ccc(NS(=O)(=O)c4ccc(Cl)cc4)cc3C(=O)N([C@@H](C)CO)C[C@@H]2C)cc1,.,.,.,.
Cc1cc(/C(N)=N/OC(=O)c2ccccc2Cl)no1,.,84,.,.
COCCNc1nc(Oc2ccc(NC(C)=O)cc2)c2sc(-c3ccccc3)cc2n1,.,.,.,.
SMILES,PAX8 reporter,LGR2 antag,CFTR F508del cor,EWS-Fli inh
O=C(Cc1cccs1)N/N=C/C=C/c1ccccc1,107,.,/,.
Clc1ccc(-c2ccccc2)cn1,.,.,.,.
C[C@H](CO)N1C[C@H](C)[C@@H](CN(C)C(=O)Cc2ccccc2)Oc2cc(C#Cc3ccccc3F)ccc2S1(=O)=O,74,.,.,.
C[C@H](CO)N1C[C@H](C)[C@@H](CN(C)S(=O)(=O)c2ccccc2)OCCCC[C@H](C)Oc2ccc(NC(=O)Nc3ccccc3)cc2C1=O,.,.,.,.
CCOC(=O)c1ccccc1NC(=O)Cn1c(=O)n(Cc2ccccc2)c(=O)c2c(C)c(C)sc21,.,.,/,/
Cc1cccc(-c2nnc(SCC(=O)N3CCOCC3)o2)c1,.,.,.,.
COc1cc(CC(=O)NC2CCCc3ccccc32)cc(OC)c1OC (configuration not stated),.,.,.,.
COc1ccc(/C=N/Nc2nncc3ccccc23)cc1,.,.,.,67
